# About 7,900 targets were measured; listed, in parts, are those with a hit and a random draw of the rest. About 0.6% of all pairs of compound and target were hits. A number with no mark means an inactive call.
# Assays:
# Test in all cases: log2 fold change, soluble protein after heating vs DMSO (PISA); higher = thermal stabilisation; K562 cells, 10 uM, 30 min; active = over 0.2 and 3.5 SD of the protein, either way, in both replicates (recomputed)
# zotarolimus = compound: CO[C@H]1C[C@@H]2CC[C@@H](C)[C@@](O)(O2)C(=O)C(=O)N2CCCC[C@H]2C(=O)O[C@H]([C@H](C)C[C@@H]2CC[C@H](n3cnnn3)[C@H](OC)C2)CC(=O)[C@H](C)/C=C(\C)[C@@H](O)[C@@H](OC)C(=O)[C@H](C)C[C@H](C)/C=C/C=C/C=C/1C [zotarolimus]
# In short: (§1)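 Quantification of soluble protein used TMTpro 16plex LC-MS/MS, with channel sums equalised. Samples were the supernatant after 21,000xg for 90 min of pooled aliquots from K562 cells (2×10^6 cells/mL) treated with 10 μM compound for 30 min, heated for 3 min over 48°C-58°C, and extracted in PBS with 0.5% NP-40 at 4°C. Values, from duplicates, describe thermal stability against control samples on a log2 fold-change scale.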
# alisertib = compound: COc1cc(Nc2ncc3c(n2)-c2ccc(Cl)cc2C(c2c(F)cccc2OC)=NC3)ccc1C(=O)O [alisertib]
# In short: as §1
# [1] = compound: COc1cc2nc(-c3cc(F)ccc3O)nc(N[C@@H]3CNC[C@H]3C(C)(C)O)c2cc1OC
# In short: as §1
# [2] = compound: COc1cccc2cc(-c3nc([C@H]4CC[C@H](C(=O)O)CC4)n4ncnc(N)c34)[nH]c12
# In short: as §1
# lapatinib = compound: CS(=O)(=O)CCNCc1ccc(-c2ccc3ncnc(Nc4ccc(OCc5cccc(F)c5)c(Cl)c4)c3c2)o1 [lapatinib]
# In short: as §1
# pictilisib = compound: CS(=O)(=O)N1CCN(Cc2cc3nc(-c4cccc5[nH]ncc45)nc(N4CCOCC4)c3s2)CC1 [pictilisib]
# In short: as §1
# [3] = compound: C[C@@H]1COCCN1C2=NC(=NC(=C2)C3(CC3)S(=O)(=O)C)C4=C5C=CNC5=CC=C4
# In short: as §1
# [4] = compound: C[C@H](C1=CC=C(C=C1)C(=O)NC2=C3C=CNC3=NC=C2)N
# In short: as §1
# gandotinib = compound: Cc1cc(Nc2cc(CN3CCOCC3)c3nc(C)c(Cc4ccc(Cl)cc4F)n3n2)n[nH]1 [gandotinib]
# In short: as §1
# ispinesib = compound: Cc1ccc(C(=O)N(CCCN)[C@@H](c2nc3cc(Cl)ccc3c(=O)n2Cc2ccccc2)C(C)C)cc1 [ispinesib]
# In short: as §1
# [5] = compound: COC1=CC=C(C=C1)CN2C=CC3=C2C=C(C=C3)C(=O)NO
# In short: as §1
# idasanutlin = compound: COc1cc(C(=O)O)ccc1NC(=O)[C@@H]1N[C@@H](CC(C)(C)C)[C@](C#N)(c2ccc(Cl)cc2F)[C@H]1c1cccc(Cl)c1F [idasanutlin]
# In short: as §1
# gefitinib = compound: COc1cc2ncnc(Nc3ccc(F)c(Cl)c3)c2cc1OCCCN1CCOCC1 [gefitinib]
# In short: as §1
# crizotinib = compound: C[C@@H](Oc1cc(-c2cnn(C3CCNCC3)c2)cnc1N)c1c(Cl)ccc(F)c1Cl [crizotinib]
# In short: as §1
# duvelisib = compound: C[C@H](Nc1ncnc2nc[nH]c12)c1cc2cccc(Cl)c2c(=O)n1-c1ccccc1 [duvelisib]
# In short: as §1
# tozasertib = compound: Cc1cc(Nc2cc(N3CCN(C)CC3)nc(Sc3ccc(NC(=O)C4CC4)cc3)n2)n[nH]1 [tozasertib]
# In short: as §1
# [6] = compound: Cc1cc(SCc2sc(-c3ccc(C(F)(F)F)cc3)nc2C)ccc1OCC(=O)O
# In short: as §1
# doramapimod = compound: Cc1ccc(-n2nc(C(C)(C)C)cc2NC(=O)Nc2ccc(OCCN3CCOCC3)c3ccccc23)cc1 [doramapimod]
# In short: as §1
# filanesib = compound: CON(C)C(=O)N1N=C(c2cc(F)ccc2F)S[C@@]1(CCCN)c1ccccc1 [filanesib]
# In short: as §1
# [7] = compound: CS(=O)(=O)c1ccc(-c2cnc(N)c(C(=O)Nc3ccccc3)n2)cc1
# In short: as §1
# Chain of UniProt Q9NZJ5 (Q9NZJ5 whole entry, looked up): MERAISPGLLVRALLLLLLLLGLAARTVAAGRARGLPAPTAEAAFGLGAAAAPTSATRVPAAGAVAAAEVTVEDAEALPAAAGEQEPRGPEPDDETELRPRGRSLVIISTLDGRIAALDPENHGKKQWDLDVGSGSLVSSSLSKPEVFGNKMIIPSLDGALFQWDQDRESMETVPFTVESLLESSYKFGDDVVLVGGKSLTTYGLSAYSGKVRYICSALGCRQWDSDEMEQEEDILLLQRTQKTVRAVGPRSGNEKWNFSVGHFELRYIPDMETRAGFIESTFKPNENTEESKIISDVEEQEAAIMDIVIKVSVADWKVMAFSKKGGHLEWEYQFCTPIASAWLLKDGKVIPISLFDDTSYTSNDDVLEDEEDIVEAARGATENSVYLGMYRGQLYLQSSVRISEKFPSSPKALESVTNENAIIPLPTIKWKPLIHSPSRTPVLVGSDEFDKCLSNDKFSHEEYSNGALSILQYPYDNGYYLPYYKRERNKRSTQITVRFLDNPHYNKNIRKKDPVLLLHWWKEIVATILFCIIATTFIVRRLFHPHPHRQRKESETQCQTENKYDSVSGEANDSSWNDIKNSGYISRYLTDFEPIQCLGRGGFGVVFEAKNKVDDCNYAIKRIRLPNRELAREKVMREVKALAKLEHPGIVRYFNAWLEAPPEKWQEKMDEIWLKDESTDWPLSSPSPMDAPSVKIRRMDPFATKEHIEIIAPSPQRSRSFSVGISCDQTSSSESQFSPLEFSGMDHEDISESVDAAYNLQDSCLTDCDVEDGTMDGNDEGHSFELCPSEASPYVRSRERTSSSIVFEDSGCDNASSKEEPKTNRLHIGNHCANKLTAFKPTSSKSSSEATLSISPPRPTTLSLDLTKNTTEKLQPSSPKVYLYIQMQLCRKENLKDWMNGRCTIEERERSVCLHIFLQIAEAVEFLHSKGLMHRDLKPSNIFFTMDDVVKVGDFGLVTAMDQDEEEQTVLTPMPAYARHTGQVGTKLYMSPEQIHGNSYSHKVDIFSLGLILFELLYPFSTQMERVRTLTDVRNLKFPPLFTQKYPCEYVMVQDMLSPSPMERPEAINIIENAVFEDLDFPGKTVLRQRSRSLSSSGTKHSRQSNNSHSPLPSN
# Chain of UniProt Q07973 (Q07973 whole entry, looked up): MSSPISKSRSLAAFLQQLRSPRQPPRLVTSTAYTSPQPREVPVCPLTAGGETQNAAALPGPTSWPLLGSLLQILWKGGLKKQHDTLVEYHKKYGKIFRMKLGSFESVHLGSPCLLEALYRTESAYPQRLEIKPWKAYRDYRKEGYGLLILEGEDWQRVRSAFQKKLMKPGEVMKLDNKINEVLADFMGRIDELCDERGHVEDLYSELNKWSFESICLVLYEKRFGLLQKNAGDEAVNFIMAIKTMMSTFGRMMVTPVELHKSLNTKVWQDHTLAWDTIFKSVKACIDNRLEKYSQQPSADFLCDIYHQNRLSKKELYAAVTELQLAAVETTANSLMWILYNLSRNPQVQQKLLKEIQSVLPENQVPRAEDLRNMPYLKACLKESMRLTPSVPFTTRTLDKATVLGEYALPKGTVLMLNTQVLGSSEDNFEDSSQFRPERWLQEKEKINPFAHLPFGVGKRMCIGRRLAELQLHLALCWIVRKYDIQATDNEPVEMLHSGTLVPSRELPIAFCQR
# Chain of UniProt P0CG12 (P0CG12 whole entry, looked up): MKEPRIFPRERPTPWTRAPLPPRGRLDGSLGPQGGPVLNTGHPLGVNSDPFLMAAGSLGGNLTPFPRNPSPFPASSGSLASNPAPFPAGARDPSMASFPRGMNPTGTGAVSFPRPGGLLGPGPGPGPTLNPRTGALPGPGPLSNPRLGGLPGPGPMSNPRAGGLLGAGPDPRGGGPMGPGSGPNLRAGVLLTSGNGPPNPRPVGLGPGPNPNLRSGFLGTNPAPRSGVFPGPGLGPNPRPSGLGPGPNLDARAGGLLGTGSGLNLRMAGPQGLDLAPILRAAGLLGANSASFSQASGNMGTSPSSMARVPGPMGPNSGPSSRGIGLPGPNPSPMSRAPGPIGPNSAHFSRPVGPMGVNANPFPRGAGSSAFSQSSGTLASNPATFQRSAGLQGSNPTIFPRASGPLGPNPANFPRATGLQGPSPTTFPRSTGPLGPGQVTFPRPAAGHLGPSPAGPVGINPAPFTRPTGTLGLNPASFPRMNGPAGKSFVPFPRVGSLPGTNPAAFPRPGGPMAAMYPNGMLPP
# Chain of UniProt Q9Y6B2 (Q9Y6B2 whole entry, looked up): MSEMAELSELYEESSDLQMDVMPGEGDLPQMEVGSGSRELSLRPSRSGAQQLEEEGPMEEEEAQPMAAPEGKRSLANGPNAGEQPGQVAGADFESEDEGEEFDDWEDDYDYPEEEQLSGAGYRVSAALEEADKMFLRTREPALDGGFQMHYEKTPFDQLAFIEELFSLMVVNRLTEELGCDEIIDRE
# Chain of UniProt Q5JWR5 (Q5JWR5 whole entry, looked up): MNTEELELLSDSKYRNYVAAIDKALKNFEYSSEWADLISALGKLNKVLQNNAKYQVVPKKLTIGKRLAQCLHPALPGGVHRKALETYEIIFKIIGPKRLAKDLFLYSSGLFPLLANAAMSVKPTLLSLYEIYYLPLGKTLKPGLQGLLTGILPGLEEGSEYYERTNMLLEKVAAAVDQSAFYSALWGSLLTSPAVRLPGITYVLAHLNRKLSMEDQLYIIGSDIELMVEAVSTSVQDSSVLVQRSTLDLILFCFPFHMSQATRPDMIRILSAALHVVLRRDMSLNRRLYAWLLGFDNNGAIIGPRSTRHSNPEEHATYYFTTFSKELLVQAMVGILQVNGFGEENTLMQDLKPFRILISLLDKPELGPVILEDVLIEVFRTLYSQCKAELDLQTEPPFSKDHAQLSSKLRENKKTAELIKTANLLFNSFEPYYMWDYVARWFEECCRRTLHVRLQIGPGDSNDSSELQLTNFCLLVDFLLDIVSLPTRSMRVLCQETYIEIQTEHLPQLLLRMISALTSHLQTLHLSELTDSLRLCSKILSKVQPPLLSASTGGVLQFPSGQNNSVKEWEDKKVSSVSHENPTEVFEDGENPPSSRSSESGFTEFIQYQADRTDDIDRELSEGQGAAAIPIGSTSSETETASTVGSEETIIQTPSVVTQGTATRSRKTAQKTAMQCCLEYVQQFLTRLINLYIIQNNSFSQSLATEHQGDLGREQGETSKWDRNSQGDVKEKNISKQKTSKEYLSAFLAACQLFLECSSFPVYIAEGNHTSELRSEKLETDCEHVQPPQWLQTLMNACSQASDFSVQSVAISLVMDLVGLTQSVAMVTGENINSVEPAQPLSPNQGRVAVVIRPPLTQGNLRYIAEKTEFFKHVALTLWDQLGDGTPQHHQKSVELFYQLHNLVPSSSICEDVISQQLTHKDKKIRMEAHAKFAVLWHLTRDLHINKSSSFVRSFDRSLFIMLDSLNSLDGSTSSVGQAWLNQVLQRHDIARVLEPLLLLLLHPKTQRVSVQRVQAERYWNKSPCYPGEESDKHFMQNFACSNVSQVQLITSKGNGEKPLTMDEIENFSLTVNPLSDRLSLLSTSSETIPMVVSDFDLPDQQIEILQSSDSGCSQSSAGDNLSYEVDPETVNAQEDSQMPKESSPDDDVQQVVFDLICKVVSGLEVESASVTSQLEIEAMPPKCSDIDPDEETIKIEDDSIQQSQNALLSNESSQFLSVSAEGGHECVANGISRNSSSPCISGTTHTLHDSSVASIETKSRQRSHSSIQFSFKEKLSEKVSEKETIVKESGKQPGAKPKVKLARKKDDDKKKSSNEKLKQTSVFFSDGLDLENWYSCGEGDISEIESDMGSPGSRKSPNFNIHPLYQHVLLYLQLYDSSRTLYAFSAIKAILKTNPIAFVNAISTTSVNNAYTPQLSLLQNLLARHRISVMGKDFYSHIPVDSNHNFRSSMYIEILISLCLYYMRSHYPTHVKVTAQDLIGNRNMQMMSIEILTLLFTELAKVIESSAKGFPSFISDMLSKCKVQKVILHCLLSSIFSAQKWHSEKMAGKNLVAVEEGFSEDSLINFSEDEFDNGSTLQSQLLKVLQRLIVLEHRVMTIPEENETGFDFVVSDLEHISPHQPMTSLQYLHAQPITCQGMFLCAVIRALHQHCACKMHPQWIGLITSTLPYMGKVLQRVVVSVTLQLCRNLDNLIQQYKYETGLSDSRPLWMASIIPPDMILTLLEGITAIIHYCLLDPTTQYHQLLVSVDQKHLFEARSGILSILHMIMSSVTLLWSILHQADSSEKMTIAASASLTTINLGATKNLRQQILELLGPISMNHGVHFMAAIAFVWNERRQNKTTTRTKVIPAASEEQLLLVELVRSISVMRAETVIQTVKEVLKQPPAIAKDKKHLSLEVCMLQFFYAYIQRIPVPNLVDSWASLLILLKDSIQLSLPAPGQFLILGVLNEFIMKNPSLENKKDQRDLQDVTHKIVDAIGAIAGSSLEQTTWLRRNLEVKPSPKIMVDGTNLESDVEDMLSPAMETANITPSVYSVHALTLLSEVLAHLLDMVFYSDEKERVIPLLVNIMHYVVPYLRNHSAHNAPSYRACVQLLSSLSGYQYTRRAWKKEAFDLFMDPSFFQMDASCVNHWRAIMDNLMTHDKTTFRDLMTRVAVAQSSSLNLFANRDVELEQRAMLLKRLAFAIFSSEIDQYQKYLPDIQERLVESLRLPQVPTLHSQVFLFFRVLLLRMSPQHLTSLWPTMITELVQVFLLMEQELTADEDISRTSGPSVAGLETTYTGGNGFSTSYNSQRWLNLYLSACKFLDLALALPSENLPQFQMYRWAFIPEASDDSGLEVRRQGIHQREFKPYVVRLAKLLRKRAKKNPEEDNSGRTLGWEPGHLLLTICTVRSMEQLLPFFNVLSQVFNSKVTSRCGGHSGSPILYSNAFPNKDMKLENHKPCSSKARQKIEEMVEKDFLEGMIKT
# Chain of UniProt Q9NYP7 (Q9NYP7 whole entry, looked up): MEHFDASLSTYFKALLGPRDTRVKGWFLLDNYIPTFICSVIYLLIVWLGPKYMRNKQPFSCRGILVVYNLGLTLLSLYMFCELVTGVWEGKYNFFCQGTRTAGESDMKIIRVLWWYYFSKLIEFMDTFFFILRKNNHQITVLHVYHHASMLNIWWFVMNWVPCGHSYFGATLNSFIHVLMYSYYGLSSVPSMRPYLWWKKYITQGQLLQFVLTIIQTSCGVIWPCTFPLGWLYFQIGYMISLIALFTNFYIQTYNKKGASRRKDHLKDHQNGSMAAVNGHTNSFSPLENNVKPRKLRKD
target,measurement,setting,value
EEF2K (UniProt O00418),log2 fold change,zotarolimus,0.021
same,log2 fold change,alisertib,0.031
same,log2 fold change,[1],-0.062
same,log2 fold change,[2],-0.896 (active)
same,log2 fold change,lapatinib,-0.017
same,log2 fold change,pictilisib,-0.014
same,log2 fold change,[3],-0.044
same,log2 fold change,[4],0.4
same,log2 fold change,gandotinib,0.13
same,log2 fold change,ispinesib,-0.208
DBNL (UniProt Q9UJU6),log2 fold change,zotarolimus,-0.324
same,log2 fold change,[4],-0.166
CYP24A1 (UniProt Q07973),log2 fold change,[5],0.1
same,log2 fold change,idasanutlin,0.039
same,log2 fold change,alisertib,-0.095
same,log2 fold change,[1],0.091
same,log2 fold change,gefitinib,-0.044
same,log2 fold change,[2],-0.306
same,log2 fold change,lapatinib,0.067
same,log2 fold change,pictilisib,-0.059
same,log2 fold change,crizotinib,-0.043
same,log2 fold change,duvelisib,-0.079
same,log2 fold change,gandotinib,0.535
same,log2 fold change,tozasertib,-0.05
same,log2 fold change,[6],-0.13
same,log2 fold change,doramapimod,0.283
same,log2 fold change,ispinesib,-0.244
EDRF1 (UniProt Q3B7T1),log2 fold change,filanesib,0.052
same,log2 fold change,zotarolimus,0.419 (active)
same,log2 fold change,alisertib,-0.033
same,log2 fold change,[2],0.044
same,log2 fold change,pictilisib,0.244
same,log2 fold change,[7],0.024
same,log2 fold change,[3],0.055
same,log2 fold change,[4],-0.008
same,log2 fold change,duvelisib,0.129
same,log2 fold change,gandotinib,0.098
same,log2 fold change,[6],0.134
same,log2 fold change,ispinesib,-0.24
EIF2AK3 (UniProt Q9NZJ5),log2 fold change,[5],0.135
same,log2 fold change,zotarolimus,-0.06
same,log2 fold change,idasanutlin,-0.039
same,log2 fold change,alisertib,-0.141
same,log2 fold change,[1],0.201
same,log2 fold change,gefitinib,-0.161
same,log2 fold change,[2],0.078
same,log2 fold change,lapatinib,0.146
same,log2 fold change,pictilisib,-0.233
same,log2 fold change,crizotinib,-0.062
same,log2 fold change,[3],0.181
same,log2 fold change,[4],0.109
same,log2 fold change,duvelisib,0.031
same,log2 fold change,gandotinib,-0.113
same,log2 fold change,tozasertib,-0.359
same,log2 fold change,[6],0.188
same,log2 fold change,doramapimod,0.032
EPHX2 (UniProt E5RI53),log2 fold change,[3],0.067
DENND1A isoform 6 (UniProt Q8TEH3),log2 fold change,[5],0.154
same,log2 fold change,[1],-0.18
same,log2 fold change,lapatinib,0.06
same,log2 fold change,crizotinib,-0.231
same,log2 fold change,tozasertib,-0.093
same,log2 fold change,doramapimod,0.374
DOLPP1 (UniProt Q86YN1),log2 fold change,[5],-0.05
same,log2 fold change,zotarolimus,-0.003
same,log2 fold change,idasanutlin,-0.043
same,log2 fold change,alisertib,-0.022
same,log2 fold change,[1],0.129
same,log2 fold change,gefitinib,0.013
same,log2 fold change,[2],0.011
same,log2 fold change,lapatinib,-0.07
same,log2 fold change,crizotinib,-0.082
same,log2 fold change,[4],-0.135
same,log2 fold change,tozasertib,0.038
same,log2 fold change,doramapimod,-0.026
same,log2 fold change,ispinesib,0.358 (active)
DCAF12 (UniProt Q5T6F0),log2 fold change,filanesib,-0.037
same,log2 fold change,alisertib,0.073
same,log2 fold change,[2],0.036
same,log2 fold change,pictilisib,0.16
same,log2 fold change,[7],-0.101
same,log2 fold change,gandotinib,-0.735 (active)
ELOVL5 isoform 2 (UniProt Q9NYP7),log2 fold change,filanesib,-0.157
same,log2 fold change,zotarolimus,-0.041
same,log2 fold change,idasanutlin,-0.224
same,log2 fold change,alisertib,-0.026
same,log2 fold change,[1],-0.05
same,log2 fold change,gefitinib,-0.142
same,log2 fold change,[2],0
same,log2 fold change,lapatinib,0.094
same,log2 fold change,pictilisib,0
same,log2 fold change,[7],0.038
same,log2 fold change,[3],0.048
same,log2 fold change,[4],-0.004
same,log2 fold change,duvelisib,0.074
same,log2 fold change,gandotinib,-0.34
same,log2 fold change,tozasertib,-0.01
same,log2 fold change,[6],0.082
same,log2 fold change,ispinesib,-0.311
EID1 (UniProt Q9Y6B2),log2 fold change,filanesib,0.119
same,log2 fold change,alisertib,0.024
same,log2 fold change,[1],0.015
same,log2 fold change,gefitinib,-0.031
same,log2 fold change,[2],-0.239
same,log2 fold change,lapatinib,-0.097
same,log2 fold change,pictilisib,0.3
same,log2 fold change,[7],-0.14
same,log2 fold change,[3],-0.424
same,log2 fold change,gandotinib,0.275
same,log2 fold change,tozasertib,-0.142
F2RL3 (UniProt Q96RI0),log2 fold change,zotarolimus,-0.075
same,log2 fold change,idasanutlin,-0.017
same,log2 fold change,[1],0.017
same,log2 fold change,lapatinib,0.029
same,log2 fold change,[4],-0.159
same,log2 fold change,duvelisib,0.081
same,log2 fold change,tozasertib,-0.163
same,log2 fold change,[6],-0.059
same,log2 fold change,ispinesib,0.004
DOP1A (UniProt Q5JWR5),log2 fold change,alisertib,-0.013
same,log2 fold change,[2],0.02
same,log2 fold change,[3],0.007
DERPC (UniProt P0CG12),log2 fold change,[5],-0.016
same,log2 fold change,alisertib,0.021
same,log2 fold change,gefitinib,0.099
same,log2 fold change,[2],0.086
same,log2 fold change,pictilisib,-0.107
same,log2 fold change,crizotinib,0.029
same,log2 fold change,duvelisib,0.191
same,log2 fold change,gandotinib,0.006
same,log2 fold change,[6],-0.113
same,log2 fold change,doramapimod,-0.099
same,log2 fold change,ispinesib,0.07
DDB1 isoform 2 (UniProt Q16531),log2 fold change,filanesib,0.077
same,log2 fold change,pictilisib,0.094
same,log2 fold change,[7],0.009
same,log2 fold change,[3],0.118
same,log2 fold change,gandotinib,-0.228
CTNNBL1 (UniProt Q8WYA6),log2 fold change,[1],-0.008
same,log2 fold change,lapatinib,-0.581
FAM117B (UniProt Q6P1L5),log2 fold change,[5],0.053
same,log2 fold change,zotarolimus,0.007
same,log2 fold change,idasanutlin,-0.062
same,log2 fold change,pictilisib,0.208
same,log2 fold change,crizotinib,0.563
same,log2 fold change,[3],0.007
same,log2 fold change,[4],-0.021
same,log2 fold change,duvelisib,-0.381
same,log2 fold change,gandotinib,-0.164
same,log2 fold change,tozasertib,-0.175
same,log2 fold change,[6],0.257
same,log2 fold change,doramapimod,0.21
same,log2 fold change,ispinesib,-0.057
ENTPD7 (UniProt Q9NQZ7),log2 fold change,[5],-0.031
same,log2 fold change,filanesib,-0.268
same,log2 fold change,alisertib,-0.054
same,log2 fold change,[1],0.06
same,log2 fold change,gefitinib,-0.026
same,log2 fold change,[2],0.03
same,log2 fold change,lapatinib,0.099
same,log2 fold change,[7],0.256
same,log2 fold change,crizotinib,0.084
same,log2 fold change,[3],-0.037
same,log2 fold change,duvelisib,-0.178
same,log2 fold change,tozasertib,0.185
same,log2 fold change,[6],0.014
same,log2 fold change,doramapimod,0.025
ERF (UniProt P50548),log2 fold change,filanesib,0.328
same,log2 fold change,pictilisib,0.148
same,log2 fold change,[7],0.173
same,log2 fold change,[3],-0.05
same,log2 fold change,gandotinib,-0.29
same,log2 fold change,tozasertib,-1.2 (active)

# — the supplement of paper PMC10849652
